In PubChem BioAssay (NCI) one finds growth data, which are given here for eight molecules.

Compounds without any hit were thinned out: in the full panel of roughly 83,000, 20% have a hit.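 Testing used 96-well plates and a 48-hour single-concentration exposure. Example: -40 means 40% of the starting cells died.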 Unmarked numbers belong to inactive results. Activity calls are given as the source filed them. The calls were made as follows: active = growth percent below 10; inactive = the rest.

Some test systems named below: NCI-H23 lung; NCI-H226 lung; NCI-H322M lung; HOP-62 NSCLC; NCI-H460 lung; HOP-92 NSCLC; NCI-H522 lung; A549/ATCC NSCLC; 786-0 renal; COLO 205 colon; DU-145 prostate; K-562 leukemia; MALME-3M melanoma; MDA-MB-231 breast; RXF 393 renal; SF-268 CNS; SF-295 CNS; SF-539 CNS; UACC-257 melanoma; M14 melanoma.
Experiment in all cases: NCI-60 one-dose screen, 48 h (100 = growth as untreated, 0 = no growth, -100 = all killed)
What all share (details): 10 µM unless noted

On to `C#C[C@@]1(O)[C@@H](CO)O[C@@H](n2ccc3c(N)ncnc32)[C@@H]1O`, for which the growth in the test with NCI-H23 lung is -20.7% (active); in the test with NCI-H226 lung, -54.4% (active); with NCI-H322M lung it was 14.5%; in the test on HOP-62 NSCLC, 4.56% (active); with NCI-H460 lung it was 0.612% (active); in the test with HOP-92 NSCLC, -15.8% (active). The growth with NCI-H522 lung is -18.4% (active); with A549/ATCC NSCLC, -19.4% (active); in the test with 786-0 renal, 4.14% (active); with COLO 205 colon, -55.2% (active); in the test on DU-145 prostate, 3.75% (active); in the test with K-562 leukemia, 4.79% (active). Also, the growth in the test with MALME-3M melanoma was -13.2% (active); in the test on MDA-MB-231 breast, -14.7% (active); in the test with RXF 393 renal it was -33.6% (active); with SF-268 CNS, 9.98% (active); in the test on SF-295 CNS, 5.82% (active); in the test on SF-539 CNS, 8.04% (active). Moreover, the growth was 17.3% in the test with UACC-257 melanoma and -38.6% (active) with M14 melanoma.
In the case of `O=C(Nc1ccc(S(=O)(=O)NC2CCCCCC2)cc1)C(c1ccccc1)S(=O)(=O)c1ccc(F)cc1` (stereo not given), the growth is 9.28% (active) in the test on NCI-H23 lung; -21.5% (active) with NCI-H226 lung; 17.1% in the test on NCI-H322M lung; -17.4% (active) in the test on HOP-62 NSCLC; 1.37% (active) in the test on NCI-H460 lung; -12.2% (active) with HOP-92 NSCLC. Also, the growth was -16% (active) in the test with NCI-H522 lung; -12.4% (active) in the test with A549/ATCC NSCLC; 20.4% in the test on 786-0 renal; -18% (active) in the test with COLO 205 colon; 9.51% (active) with DU-145 prostate; 7.42% (active) in the test with K-562 leukemia. Further, the growth is -4.32% (active) with MALME-3M melanoma; 13.8% with MDA-MB-231 breast; -33.6% (active) in the test on RXF 393 renal; 24.3% in the test on SF-268 CNS; -13.8% (active) in the test on SF-295 CNS; 9.02% (active) in the test with SF-539 CNS. Besides, the growth in the test on UACC-257 melanoma is -24.6% (active); with M14 melanoma it was 2.29% (active).
Consider `COC(=O)CCc1cc(O)c2c(c1)[C@@H](C(=O)OC)[C@H](c1ccc(O)c(O)c1)O2`, for which the growth is 76.5% in the test with NCI-H23 lung; 102% with NCI-H226 lung; 98.3% with NCI-H322M lung; 54.3% in the test with HOP-62 NSCLC; 107% in the test on NCI-H460 lung; 79.8% in the test on HOP-92 NSCLC. The growth is 51.8% in the test with NCI-H522 lung; 98% in the test on A549/ATCC NSCLC; 93.9% in the test with 786-0 renal; 104% in the test on COLO 205 colon; 95% in the test with DU-145 prostate; 26.2% in the test with K-562 leukemia. Moreover, the growth was 66.8% in the test on MALME-3M melanoma; 78.8% with MDA-MB-231 breast; 88.5% in the test on RXF 393 renal; 74.1% with SF-268 CNS; 84.7% in the test with SF-295 CNS; 74.5% in the test with SF-539 CNS. Also, the growth in the test on UACC-257 melanoma was 85.6%; with M14 melanoma, 32.5%.
With `O=C(Nc1cc(Br)ccn1)c1cc2cc(Nc3nc(-c4ccccc4)nc4ccccc34)ccc2oc1=O`, the growth with NCI-H23 lung was 98.6%; in the test on NCI-H226 lung, 117%; in the test with NCI-H322M lung, 111%; with HOP-62 NSCLC, 103%; in the test with NCI-H460 lung, 106%; in the test with HOP-92 NSCLC, 105%. Besides, the growth in the test on NCI-H522 lung is 95.2%; with A549/ATCC NSCLC, 104%; in the test with 786-0 renal, 94.2%; in the test on COLO 205 colon it was 105%; in the test on DU-145 prostate, 111%; in the test with K-562 leukemia, 88.6%. Moreover, the growth in the test with MALME-3M melanoma is 117%; in the test with MDA-MB-231 breast, 118%; in the test on RXF 393 renal, 133%; in the test with SF-268 CNS it was 112%; in the test with SF-295 CNS it was 108%; with SF-539 CNS it was 105%. Moreover, the growth in the test with UACC-257 melanoma was 112%; with M14 melanoma, 102%.
With `Cc1cc(C)cc(Nc2nccc(-c3c(-c4ccc(F)cc4)ncn3C3CCNCC3)n2)c1`, the growth in the test with NCI-H23 lung is 43.1%; in the test on NCI-H226 lung it was 32.3%; in the test with NCI-H322M lung, 32.2%; in the test with HOP-62 NSCLC, 25.4%; in the test with NCI-H460 lung it was -5.36% (active); in the test on HOP-92 NSCLC, 26.7%. In addition, the growth was -36.2% (active) in the test on NCI-H522 lung; 6.65% (active) in the test on A549/ATCC NSCLC; 11.8% in the test with 786-0 renal; -66% (active) in the test on COLO 205 colon; 9.38% (active) with DU-145 prostate; -33.3% (active) in the test on K-562 leukemia. Besides, the growth in the test on MALME-3M melanoma is -36.1% (active); with MDA-MB-231 breast it was 7.44% (active); in the test with RXF 393 renal, 18.3%; with SF-268 CNS, 28.4%; in the test with SF-295 CNS, 5.75% (active); in the test with SF-539 CNS, 31.3%. Besides, the values for the growth with UACC-257 melanoma and with M14 melanoma were -50.6% (active) and -86.4% (active), respectively.
Regarding `COc1ccc(C2C(c3ccccc3)C(=O)N2c2cc(OC)c(OC)c(OC)c2)cc1I` (stereo not given), the growth with NCI-H23 lung is 24.6%; with NCI-H226 lung it was 60.6%; with NCI-H322M lung, 42.9%; in the test on HOP-62 NSCLC it was 24.7%; in the test with NCI-H460 lung, 4.29% (active); in the test with HOP-92 NSCLC it was 42.5%. For the same molecule, the growth in the test with NCI-H522 lung is -9.3% (active); in the test on A549/ATCC NSCLC it was 16.9%; in the test with 786-0 renal, 17.4%; in the test with COLO 205 colon it was -64.3% (active); in the test on DU-145 prostate, 7.36% (active); in the test with K-562 leukemia, 6.76% (active). The growth in the test on MALME-3M melanoma is 80.1%; with MDA-MB-231 breast, 23.3%; in the test with RXF 393 renal, 24.2%; with SF-268 CNS, 34.9%; in the test with SF-295 CNS it was 17.9%; in the test on SF-539 CNS, 1.87% (active). In addition, the growth was 47.9% in the test on UACC-257 melanoma and 8.46% (active) with M14 melanoma.
Regarding `CC1CCN(CCCCCOc2ccc3oc4cc(Cl)ccc4c(=O)c3c2)CC1`, the growth is 87.7% in the test with NCI-H23 lung; 113% in the test on NCI-H226 lung; 73.8% with NCI-H322M lung; 82.2% in the test with HOP-62 NSCLC; 36.3% in the test with NCI-H460 lung; 93.6% with HOP-92 NSCLC. The growth in the test on NCI-H522 lung is 69.9%; in the test on A549/ATCC NSCLC, 68.6%; in the test with 786-0 renal, 65.1%; in the test on COLO 205 colon it was 36.6%; with DU-145 prostate, 83.7%; with K-562 leukemia it was 5.17% (active). For the same molecule, the growth in the test with MALME-3M melanoma was 9.78% (active); in the test on MDA-MB-231 breast, 44.3%; with RXF 393 renal, 52.8%; with SF-268 CNS, 68.1%; in the test with SF-295 CNS, 78.2%; in the test on SF-539 CNS it was 40.6%. For the same molecule, the growth in the test with UACC-257 melanoma is -38.8% (active); with M14 melanoma it was -50.1% (active).
`O=C(O)CCNC1CCCCC1`: the growth is 90.4% in the test on NCI-H23 lung; 93.9% with NCI-H226 lung; 115% in the test on NCI-H322M lung; 91.6% in the test with HOP-62 NSCLC; 99.3% in the test on NCI-H460 lung; 100% in the test on HOP-92 NSCLC. Further, the growth in the test on NCI-H522 lung was 79.7%; in the test with A549/ATCC NSCLC it was 102%; with 786-0 renal, 101%; with COLO 205 colon it was 95.8%; with DU-145 prostate it was 112%; in the test with K-562 leukemia, 100%. Moreover, the growth in the test with MALME-3M melanoma was 144%; in the test with MDA-MB-231 breast it was 100%; in the test on RXF 393 renal, 137%; with SF-268 CNS, 97.8%; with SF-295 CNS, 131%; with SF-539 CNS, 95.7%. For the same molecule, the growth was 20.9% in the test on UACC-257 melanoma and 93.3% in the test with M14 melanoma.
